POLI inh = inhibitors of human DNA polymerase iota. Pol iota fluorescent replication assay, 10 min. Potency, µM (titrated, usually from 115 µM), without a hit: at the top dose activity, negative = inhibition, hits mostly inhibitors. 390,000 compounds, 1% hits. AID 588590; further: potency means the concentration at half of the fitted maximal effect
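Fluorescent replication assay read twice, at 0 min and 10 min after adding 50 nM (final) substrate. Enzyme (10 nM) and compounds were first incubated 15 min at room temperature; enzyme-free buffer wells were negative controls.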
POLK inh = inhibitors of human DNA polymerase kappa | 400,000 compounds, 0.53% hits | purified Pol kappa, fluorescent DNA synthesis assay, 10 min | Potency, µM (titrated, usually from 107 µM), for inactives: top-dose activity, negative = inhibition, most hits filed as inhibitors | AID 588579 | Q9UBT6; further: potency means the concentration at half of the fitted maximal effect; on the % scale 0 is the no-effect control and ±100 the full control effect
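Kinetic fluorescence readout at 0 and 10 min followed reaction start with substrate at 50 nM final. Beforehand, enzyme (10 nM Pol kappa) stood 15 min with compound at room temperature; buffer-only wells were negative controls.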
PI5P4K alpha inh = PI5P4K alpha (human) kinase inhibition. P48426. PI5P4Kalpha enzyme, ADP-Glo luminescence, 60 min; active compounds read low. max response, %. 330,000 compounds, 1.2% hits; active means max response of -50% or lower; inconclusive means between -30% and -50%; inactive means -30% or higher; further: value at the top dose of about 77 µM; on the % scale 0 is the no-effect control and ±100 the full control effect
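PI5P4Kalpha ADP-Glo assay; 5 microM ATP final; 60 min RT reaction; HEPES pH 7.4/EGTA/CHAPS, 5% DMSO; controls lacking substrate or enzyme; luminescent end-point.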
12-LOX inh = blocks human arachidonate 12S-lipoxygenase. Potency, µM (titrated, usually from 108 µM), without a hit: at the top dose activity change, negative = inhibition, actives largely listed as inhibitors. P18054. 580,000 compounds, 1.1% hits. purified 12hLO, xylenol orange hydroperoxide absorbance; further: potency means the concentration at half of the fitted maximal effect; on the % scale 0 is the no-effect control and ±100 the full control effect
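Purified human 12hLO (150 nM final) in 25 mM Hepes, 0.01% Triton X-100, pH 7.0 was preincubated 15 min at room temperature with compound. Then 40 uM arachidonic acid was added, 30 min. Hydroperoxide was read by Fe-XO absorbance ratio 573/405 nm.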
Pol eta inh = blocks human DNA polymerase eta activity. Potency, µM (titrated, usually from 114 µM), without a hit: at the top dose activity change, negative = inhibition, most hits filed as inhibitors. 390,000 compounds, 1.2% hits. Q9Y253. recombinant Pol eta, fluorescent DNA replication assay; further: potency means the concentration at half of the fitted maximal effect; on the % scale 0 is the no-effect control and ±100 the full control effect
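Pol eta at 10 nM preincubated with compounds 15 min at room temperature; reaction started with fluorescent substrate (50 nM final) and read kinetically at 0 and 10 min.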
Pol beta inh = inhibitors of human DNA polymerase beta; Potency, µM (titrated, usually from 114 µM), without a hit: top-dose activity change, negative = inhibition, hits mostly inhibitors; Pol beta primer extension/strand displacement, fluorescence kinetic; P06746; 340,000 compounds, 1.3% hits; further: potency means the concentration at half of the fitted maximal effect; on the % scale 0 is the no-effect control and ±100 the full control effect
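Curves were derived by four-parameter Hill fits of normalized qHTS data. The kinetic fluorescent primer-extension read was taken at 0 and 10 min after 50 nM substrate, following a 15 min room-temperature preincubation of 10 nM enzyme with compounds.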
ADP-Glo counter = counter-screen for PI5P4K inhibitors: ADP-Glo detection interference, no enzyme; shares compounds with PI5P4K alpha inh; ADP-Glo detection counter-screen, luciferase luminescence, no enzyme; Potency, µM (doses to about 76.9 µM), for the others: at the highest dose activity change, negative = inhibition, usual class: inhibitors; 1,100 tested, under 10 active
* hit, by the source's call; ? = inconclusive; . = no result given; ! = not active in a repeat; [ ] = dose if it differs, or a comment. This is a sample that favours compounds with a hit; in the whole collection about 2.9% have one here. Unless noted, the call rests on the fitted dose curve; in most records, active means well fitted curve in the direction sought with a large enough effect; inconclusive means small, poorly fitted or top-dose-only effect, or another doubt; inactive means no such curve, though single readings can be large; an effect the other way counts as inactive or inconclusive.

SMILES	POLI inh	POLK inh	PI5P4K alpha inh	12-LOX inh	Pol eta inh	Pol beta inh	ADP-Glo counter
CSCCC(NC(=O)c1ccc(Cl)cc1)C(=O)OCC(C)=O (centres undefined)	83%	-6%	2	-1%	-14%	28%	.
Cc1cc(C(=O)CSc2nc3cc([N+](=O)[O-])ccc3o2)c(C)n1C	.	.	.	-7%	.	.	.
CCn1c(CC(=O)Nc2ccccc2F)nnc1SCC(=O)NC1CCCCC1	?	?	-29	-13%	?	2%	-6%
Clc1ccc2nc(-c3ccco3)c(Cc3ccsc3)n2c1	.	.	-66*	?	.	.	-2%
COc1ccc(NC(=O)CSc2nc(-c3ccco3)nc3cc(=O)[nH]n23)cc1Cl	79µM*	-37%	-56*	?	?	-34%	-3%
Cc1cccc(N2C(=O)C=CC2=O)c1	28%	-24%	-11	-11%	-3%	.	.
CCOc1ccc(NC(=O)c2cc(=O)[nH]c3ccccc23)cc1	156%	6%	-51*	-10%	7%	14%	-6%
COc1ccc(OC)c(C(C)NC(=O)Cc2cccs2)c1 (centres undefined)	.	.	.	6%	.	.	.
Oc1ccc(CNc2ccccc2F)c2cccnc12	4%	3%	?	2.2µM*!	-15%	5%	-9%
O=C(Cn1nc(Br)nc1Br)c1ccc(F)cc1	.	.	.	11%	.	.	.
CC(C)C(=O)Nc1nnc(NC(=S)Nc2ccccc2)s1	96%	7%	-56*	?	-22%	31%	-9%
COc1ccc(-c2cc3ccc(OCC(=O)NCCN(C)C)cc3oc2=O)cc1OC	.	.	.	-33%	.	.	.
Cc1ccc(-c2nc(C#N)c(NCC(C)C)o2)cc1	.	.	.	-32%	.	.	.
CCn1c(C(=O)OC)cc2c1ccn2-c1ccc(F)cc1	?	-18%	-50*	0%[57.4 µM]	-5%	-6%	-2%
COc1ccc2c(C)c(CC(=O)N3CCN(C(=O)C4COc5ccccc5O4)CC3)c(=O)oc2c1C (centres undefined)	-17%	-3%	-11	-30%	-7%	-17%	.
COc1ccc(C2=NOC(C(=O)NCc3ccccn3)C2)cc1OC (centres undefined)	27%	-8%	-53*	4%	5%	30%	3%
O=c1cc(CSc2ccc(Cl)cc2)nc2nc[nH]n12	3%	-12%	-67*	-34%	6%	0%	-12%
COc1ccccc1Cc1c(-c2ccco2)nc2ccc(Br)cn12	.	.	-56*	18µM*	.	.	-5%
Clc1ccc2nc(CSc3nc4ccccc4o3)cn2c1	-4%	-15%	-83*	-6%	4%	-4%	-7%
O=C1[C@@H]2[C@@H](CCN2C(=O)NC2CCCCC2)N(Cc2cccs2)C(=O)N1c1cccc(F)c1	.	.	.	-12%	.	.	.
COC(=O)c1c(C(=O)OC)c(-c2ccc(Cl)c(Cl)c2)n2c1CCC2	22%	5%	.	1%	-2%	10%	.
COc1n[nH]c(C(=O)Nc2nc3ccccc3s2)c1[N+](=O)[O-]	?	-12%	-54*	-14%	?	-2%	2%
O=C(Nc1ccc(F)c(Cl)c1)c1ccc[n+]([O-])c1	.	.	.	9%	.	.	.
Cc1ccn2c(NC3CCCC3)c(-c3cccs3)nc2c1	-15%	-5%	-65*	32µM*	-7%	2%	-5%

Compound activity deposited in PubChem BioAssay by National Center for Advancing Translational Sciences (NCATS).
